# Assay outcomes from PubChem BioAssay.
# NOMO-1 viab: STK33 inhibitor candidate reducing NOMO-1 cell viability; NOMO-1 AML viability, CellTiter-Glo luminescence, 72 h; inhibition, % (test concentration not listed); hit rate 7.5% among 37,000; in the data active = inhibition above about 80%; inconclusive = no clear call, values can overlap the other calls
# ROS inducer: cancer cell ROS induction | U2OS ROS induction, H2DCF-DA fluorescence | hit rate 2% among 46,000 | ROS induction (% of piperlongumine), % at 10 µM; in the data active = ROS induction above about 79%, passing the limit was not always enough; inconclusive = no clear call, values can overlap the other calls;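 also: 0% = DMSO vehicle median and 100% = reference compound median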
# Active calls of the source: *; ? = inconclusive; / = no result shown. The full list was thinned out, with hits kept by preference.
SMILES,NOMO-1 viab,ROS inducer
O=C(COc1ccccc1)Nc1ccc2oc(-c3cccc(Cl)c3Cl)nc2c1,54.0,0.7
C[C@H](CO)N1C[C@H](C)[C@@H](CN(C)CC2CCCCC2)Oc2c(NC(=O)c3nc4ccccc4s3)cccc2C1=O,108.0*,14.8
C[C@@H]1CCCCO[C@@H](CN(C)S(=O)(=O)c2ccc(F)cc2)[C@@H](C)CN([C@H](C)CO)C(=O)c2cc(NS(=O)(=O)c3ccc(Cl)cc3)ccc2O1,112.3*,72.5
Cc1[nH]c2ccccc2c1C(c1c(C)[nH]c2ccccc12)C(C)C,115.5*,-8.6
CCC(C)[C@H]1C(=O)O[C@H](C(C)C)C(=O)N(C)[C@@H](C(C)C)C(=O)O[C@H](C(C)C)C(=O)N(C)[C@@H](C(C)C)C(=O)O[C@H](CC(C)C)C(=O)N1C (stereo partly drawn),119.4*,-3.6
CC/C=C\C[C@@H]1C(=O)C=C[C@@H]1CCCCCCCC(=O)O,116.8*,50.5
COC(=O)COc1ccc(NC(=O)c2ccc([N+](=O)[O-])c(C)c2)cc1,117.6*,/
COc1cccc2sc(NC(=O)c3ccc(S(=O)(=O)N(C)C)cc3)nc12,26.6,-0.2
C[C@@H]1CN([C@@H](C)CO)C(=O)c2cccc(NC(=O)Nc3ccc(F)cc3)c2O[C@@H]1CN(C)S(C)(=O)=O,3.6,89.9*
COc1ccc(NC(=O)N(C)C[C@@H]2Oc3ccc(NS(=O)(=O)c4cccs4)cc3C(=O)N([C@@H](C)CO)C[C@@H]2C)cc1,25.7,2.8
Cn1nnc2cc(NC(=O)NCCO)ccc21,16.6,-18.7
C[C@H](CO)N1C[C@H](C)[C@@H](CN(C)Cc2ccc(Oc3ccccc3)cc2)Oc2c(NC(=O)Nc3ccc4c(c3)OCO4)cccc2C1=O,60.0,20.7
COc1ccc(CN2C(=S)N(c3ccccc3)C(=O)C2CC(=O)Nc2ccccc2)cc1 (stereo not drawn),/,-10.2
O=C(Nc1ccccc1)c1cc([N+](=O)[O-])ccc1NCc1cccnc1,33.7,2.5
CCOC(=O)c1ccc(N=Cc2ccc(Cl)cc2)cc1,13.3,14.5
Cc1cc(C(=O)Nc2cccc3c2O[C@@H](CN(C)Cc2ccc(-c4ccccc4)cc2)[C@H](C)CN([C@@H](C)CO)C3=O)n(C)n1,45.9,?
C[C@H]1CN([C@@H](C)CO)C(=O)c2cc(NS(C)(=O)=O)ccc2O[C@H]1CN(C)Cc1ccc(C(=O)Nc2ccccc2N)cc1,30.0,19.9
COC(=O)c1ccc(NC(=O)CN(c2ccc(F)c(Cl)c2)S(C)(=O)=O)cc1,24.8,-2.7
CN(CC(O)Cn1c2ccccc2c2ccccc21)S(C)(=O)=O (stereo not drawn),-19.4,/
C[C@@H]1CN([C@H](C)CO)C(=O)c2cccc(NS(=O)(=O)c3cn(C)cn3)c2O[C@H]1CN(C)S(=O)(=O)c1ccccc1,16.7,-2.7
C=C1[C@@H](C2=CC(=O)OC2)CC[C@@]2(O)[C@@H]1CC1[C@H]2CC[C@@H]2C[C@@H](O[C@H]3O[C@@H](C)[C@@H](O[C@@H]4O[C@H](CO[C@@H]5O[C@H](CO)[C@@H](O)[C@H](O)[C@H]5O)[C@@H](O)[C@H](O)[C@H]4O)[C@H](OC)[C@H]3O)CC[C@]12C (stereo partly drawn),/,2.8
C[C@H]1CN([C@@H](C)CO)C(=O)c2cc(NC(=O)CCCCCC(=O)Nc3ccccc3N)ccc2O[C@@H]1CN(C)C(=O)Nc1ccc(F)cc1,-20.0,107.7*
C[C@H]1CN([C@@H](C)CO)C(=O)Cc2cc(NC(=O)Nc3ccc(C(F)(F)F)cc3)ccc2O[C@@H]1CN(C)Cc1ccc(Oc2ccccc2)cc1,42.8,7.3
C[C@H]1CN([C@@H](C)CO)C(=O)Cc2cc(NC(=O)NC3CCCCC3)ccc2O[C@H]1CN(C)Cc1ccc(C(=O)Nc2ccccc2N)cc1,138.8*,8.1
O=C(O)C1CC=C(Cl)CC1C(=O)Nc1ccc(Br)cc1 (stereo not drawn),-18.6,/
SMILES,NOMO-1 viab,ROS inducer
C[C@H](CO)N1C[C@H](C)[C@H](CN(C)Cc2ccc(Cl)c(Cl)c2)Oc2ccc(NC(=O)CCCCCC(=O)Nc3ccccc3N)cc2C1=O,132.6*,29.2
COc1ccccc1NC(=O)C(Cc1ccccc1)N1C(=O)C2C3c4ccccc4C(c4ccccc43)C2C1=O (stereo not drawn),92.2*,21.1
CC(=O)c1cc(C)ccc1OC(=O)CCN1C(=O)c2ccccc2C1=O,8.5,/
COCCOC(=O)N1C(=O)[C@@]2(c3cc(C#CCCO)ccc31)[C@H](C(=O)N1CCc3cc(OC)c(OC)cc3C1)[C@H]1C(=O)O[C@H](c3ccccc3)[C@H](c3ccccc3)N1[C@@H]2c1ccccc1OCCO,/,51.7
COc1ccc(NC(=O)Nc2ccc3c(c2)C(=O)N([C@@H](C)CO)C[C@H](C)[C@@H](CN(C)C(=O)Nc2ccc(OC)cc2)O3)cc1,-31.9,-6.8
CSc1nc(Nc2cccc(C(F)(F)F)c2)cc(C(F)(F)F)c1C#N,4.5,30.9
Cc1nc(/N=C(\N)NC(=O)c2ccccc2)nc2ccccc12,/,36.5
C[C@@H]1CN([C@H](C)CO)C(=O)Cc2cc(NC(=O)Nc3cccc4ccccc34)ccc2O[C@H]1CN(C)Cc1ccc(C(=O)Nc2ccccc2N)cc1,-19.5,16.4
CC1(C)C=Cc2c(cc3occ(-c4ccc5c(c4)OCO5)c(=O)c3c2O)O1,47.1,14.9
C[C@@H]1CN([C@H](C)CO)C(=O)c2cc(NS(=O)(=O)c3ccccc3)ccc2O[C@H]1CN(C)Cc1ccc(-c2ccccc2)cc1,107.2*,67.8
C[C@@H]1CN([C@@H](C)CO)C(=O)c2cccc(NC(=O)Nc3cccc4ccccc34)c2O[C@H]1CN(C)C(=O)Nc1ccc(C(F)(F)F)cc1,44.4,11.3
CCOC(=O)c1sc2ncn3c(-c4ccc(C)cc4)nnc3c2c1C,/,197.9*
CC(=O)Nc1cccc(-c2nn3c(C)nnc3s2)c1,24.9,26.4
C[C@H]1CN([C@@H](C)CO)C(=O)c2cccc(NC(=O)c3nc4ccccc4s3)c2O[C@H]1CN(C)Cc1ccc(C(=O)Nc2ccccc2N)cc1,127.0*,172.0*
C[C@H]1CN([C@@H](C)CO)C(=O)c2cccc(NC(=O)C3CCCCC3)c2O[C@@H]1CN(C)Cc1ccc(Oc2ccccc2)cc1,85.8*,50.0
C[C@H]1CN([C@@H](C)CO)C(=O)Cc2cc(NC(=O)Nc3ccc(C(F)(F)F)cc3)ccc2O[C@@H]1CN(C)S(=O)(=O)c1cn(C)cn1,-11.1,-8.7
C[C@@H]1CN([C@H](C)CO)C(=O)c2cc(NC(=O)C3CCCCC3)ccc2O[C@H]1CN(C)S(=O)(=O)c1cn(C)cn1,9.1,-8.0
C[C@@H](O)[C@@H](O)[C@@H](O)C/C=N/NC(=O)CCCCCC(=O)Nc1ccccc1O,/,10.8
CC(C)NC(=O)N(C)C[C@@H]1Oc2c(NC(=O)Nc3ccc(C(F)(F)F)cc3)cccc2C(=O)N([C@@H](C)CO)C[C@H]1C,14.7,9.0
C[C@H](CO)N1C[C@H](C)[C@H](CN(C)S(=O)(=O)c2cn(C)cn2)Oc2ccc(NS(C)(=O)=O)cc2CC1=O,-5.7,-6.7
COc1ccc(OC)c(C2N=C(Nc3nc4ccccc4s3)NC3=C2C(=O)CC(C)(C)C3)c1 (stereo not drawn),115.2*,/
Cc1ccnc(NS(=O)(=O)c2ccc(NC(=O)C34CCC5CC(CC(C5)C3)C4)cc2)n1,19.3,-4.1
C[C@H]1CN([C@@H](C)CO)C(=O)Cc2cc(NC(=O)Nc3ccc(F)cc3)ccc2O[C@@H]1CN(C)Cc1ccc(Cl)c(Cl)c1,96.5*,52.2
